NPR1 activator: GC-A stimulated cGMP production enhancers – HEK293 GC-A cells, cGMP TR-FRET, EC30 ANP, primary screen; Atrial natriuretic peptide receptor 1 (Homo sapiens), P16066; 0% at EC30 ANP, 100% saturating ANP; activation, % at 10 µM; 0.14% of 370,000 active; in the data active = activation above about 40%
GC-B act: human GC-B receptor activators, primary screen, HEK293 GC-B cells, cGMP TR-FRET, EC30 CNP; Atrial natriuretic peptide receptor 2 (Homo sapiens), P20594; 0% at EC30 CNP, 100% saturating CNP; activation, % at 10 µM; 0.11% of 370,000 active; AID 1920062, 2024;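 active = activation at 10 µM reaching about 35% in either raw or pattern-adjusted values, limit read from the data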
HTR2A ag: mouse Htr2a agonists via beta-arrestin recruitment, primary screen, cell-based, luminescence; 5-hydroxytryptamine receptor 2A (Mus musculus), P35363; CHO-K1 mHTR2A beta-arrestin complementation; percent of 30 µM serotonin response; activation, % at 7.6 µM; 0.66% of 360,000 active; AID 624169, 2012;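 active = activation above a run cutoff, the mean activation of all tested compounds plus 3 SD, cut at about 14% in these data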
Target sequence (P35363 whole entry, looked up): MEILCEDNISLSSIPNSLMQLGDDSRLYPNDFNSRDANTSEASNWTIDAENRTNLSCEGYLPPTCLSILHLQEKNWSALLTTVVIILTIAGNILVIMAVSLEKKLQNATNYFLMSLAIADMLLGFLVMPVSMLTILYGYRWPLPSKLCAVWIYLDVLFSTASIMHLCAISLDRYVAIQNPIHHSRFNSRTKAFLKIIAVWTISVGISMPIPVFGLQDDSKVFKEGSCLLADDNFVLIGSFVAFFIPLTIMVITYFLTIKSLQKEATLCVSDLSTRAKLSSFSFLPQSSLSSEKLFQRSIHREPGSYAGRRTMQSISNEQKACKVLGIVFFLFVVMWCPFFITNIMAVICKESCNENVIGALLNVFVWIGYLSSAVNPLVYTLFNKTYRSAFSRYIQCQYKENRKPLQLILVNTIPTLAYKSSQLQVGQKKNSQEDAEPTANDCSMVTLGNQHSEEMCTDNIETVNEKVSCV
MsrA inh: bovine MsrA enzyme inhibitors, primary screen, biochemical, absorbance, HTS. Methionine sulfoxide reductase A (Bos taurus). purified bovine MsrA, absorbance read-out. inhibition, % at 15.5 µM. 0.75% of 360,000 active; in the data active = inhibition above about 4.5%
MsrA act: bovine MsrA enzyme activators, primary screen, biochemical, absorbance, HTS; Methionine sulfoxide reductase A (Bos taurus); purified bovine MsrA, absorbance read-out; activation, % at 10.6 µM; 0.3% of 360,000 active; AID 602163, 2012; in the data active = activation above about 7.5%
MsrA activ conf: bovine MsrA activators, retest, confirmation, biochemical, absorbance, HTS | activation, % at 10.6 µM | shares compounds with MsrA act | 12% of 1,000 active | AID 602270, 2012 | purified bovine MsrA, absorbance read-out; in the data active = activation above about 4%;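 also: enzyme coupled to thioredoxin and thioredoxin reductase with NADPH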
Large screens that a line does not name were inactive (follow-up assays come after a bar, where shown); ! = not confirmed by another sample. Hits are enriched below; roughly 1.8% of the tested compounds scored in any of these assays.

CCOC(=O)C(=O)N(C)c1c(CC)nc2c(OCCC3CCCCC3)cccn12	MsrA act 8.2 | MsrA activ conf inactive
CCOC(=O)N(C)c1c(CC)nc2c(OCc3cccc(Cl)c3)cccn12	MsrA act 9.2 | MsrA activ conf inactive
CCc1nnc(NC(=O)CSc2nc(C)c3c(c2C#N)CCCC3)s1	MsrA act 15 (no result: MsrA inh) | MsrA activ conf inactive
Cc1ccc(S(=O)(=O)NC2=NCCCCC2)cc1	MsrA act 13 | MsrA activ conf inactive
S=c1[nH]cnc2sc(-c3ccccc3)cc12	MsrA act 8.2 | MsrA activ conf inactive
N#Cc1cn(CC(=O)N2CCCc3ccccc32)c2ccccc12	MsrA act 8.1 | MsrA activ conf inactive
COC(=O)[C@]12C[C@H](CC(=O)NCCc3ccccc3OC)C(=O)N(Cc3cccc4ccccc34)C1=C[C@H](C(C)C)O[C@@H]2C1CC1	none (no result: HTR2A ag, MsrA inh, MsrA act)
CC(=O)N1CCOC12CCN(Cc1ccccc1)CC2	MsrA act 8.2 | MsrA activ conf inactive
O=c1[nH]cccc1-c1nc2ccccc2n1Cc1ccc(F)cc1	MsrA act 15 | MsrA activ conf inactive
Cc1cccc(C)c1NC(=O)CN(C)C(=O)CCc1nc2sc3c(c2c(=O)[nH]1)CCCC3	MsrA act 8.8 | MsrA activ conf inactive
O=C(CCc1ccccc1-c1ccccc1CCNC(=O)c1c(F)cccc1F)NCc1ccccc1	none (no result: HTR2A ag, MsrA inh, MsrA act)
CC(C)CN1C[C@@H]2CSCCS(=O)(=O)N2C1=O	none (no result: HTR2A ag, MsrA inh, MsrA act)
COc1cccc(NC(=O)COC(=O)CCn2c(C)csc2=O)c1	MsrA act 9.2 | MsrA activ conf inactive
CN1CCN(S(=O)(=O)c2cccc(C(=O)Nc3sccc3C(N)=O)c2)CC1	none
c1ccc(-c2nnc3sc(C4CCCCC4)nn23)cc1	none (no result: HTR2A ag, MsrA inh, MsrA act)
COC(=O)CCS(=O)(=O)c1cc(Cl)ccc1Cl	MsrA act 8.3 | MsrA activ conf inactive
O=S(=O)(NCc1ccccc1)c1cc(Br)ccc1Br	none (no result: HTR2A ag, MsrA act)
CCNc1ccc(S(N)(=O)=O)cc1[N+](=O)[O-]	none
C=CCNC(=S)N(C)[C@H]1C[C@H]2c3[nH]c4cccc(-c5cccc(F)c5)c4c3CCN2C(=O)[C@H]1[C@H](C)O	none (no result: HTR2A ag, MsrA inh, MsrA act)
Nc1ccc2c(c1)C(=O)C(=O)c1ccccc1-2	MsrA act 40 | MsrA activ conf 29
COc1cc2c(c(OC)c1OC)C1(CCCCC1)CC2NS(=O)(=O)C(C)C (stereo not given)	none (no result: HTR2A ag, MsrA act)
Cc1ccc(C(=O)NC(=S)NNC(=O)CC#N)cc1	MsrA act 7.8 | MsrA activ conf 4.1
CCCCCCCCN1C(=O)[C@@H](CC(=O)NCCCN2CCCC2=O)C[C@@]2(C(=O)OC)C1=C[C@H](C(C)C)O[C@@H]2C1CC1	none (no result: HTR2A ag, MsrA inh, MsrA act)
O=C(C1CCN(S(=O)(=O)c2ccc3[nH]c(=O)oc3c2)CC1)N1CCCN(Cc2ccccc2)CC1	none (no result: HTR2A ag, MsrA inh, MsrA act)
CC(=O)c1ccc(NC(=O)C2CC2c2ccccc2)cc1 (stereo not given)	MsrA act 10.0 | MsrA activ conf inactive
CCc1ccc(CCNC(=O)OC2CCC23CCC(c2ccccc2)CC3)cc1 (stereo not given)	none (no result: HTR2A ag, MsrA inh, MsrA act)
O=C1c2ccccc2C(=O)c2c1ncn2-c1ccccc1	none
CCN(CC)c1c2c(nc3ncnn13)CCCC2	none (no result: HTR2A ag, MsrA inh, MsrA act)
CCc1nc2ccc(C(=O)Nc3ccc(NC(C)=O)cc3)cn2c1N(C)CCC(C)C	MsrA act 8.8 | MsrA activ conf inactive
COc1ccc(CC(=O)N2CCCc3ccccc32)cc1OC	MsrA act 9.6 | MsrA activ conf inactive
CC(=O)Nc1nc(-c2ccc(Cl)cc2)nc(C)c1C(C)=O	MsrA act 8.9 | MsrA activ conf inactive
O=C(NCCc1c[nH]c2ccccc12)OCc1cn(Cc2ccc(F)c(F)c2)nn1	none (no result: HTR2A ag, MsrA inh, MsrA act)
CCCCC(=O)NNC(=S)NC(=O)c1ccc([N+](=O)[O-])cc1	MsrA act 7.8 | MsrA activ conf 4.5
COc1ccc2c(c1)c(=O)oc1cc(OCC(=O)NC3CCCCC3)ccc12	none
CCOC(=O)C1=CN(Cc2cccc(F)c2)S(=O)(=O)N(CC)C1CCc1ccccc1 (stereo not given)	MsrA act 8.6 | MsrA activ conf inactive
O=C1CC(c2ccc3ccccc3c2)N=C2N(Cc3ccc4c(c3)OCO4)C/C(=C/c3ccccc3)N12 (stereo not given)	none (no result: HTR2A ag, MsrA inh, MsrA act)
COCC(C)n1c(C)cc(C(=O)COC(=O)c2ccc3ncsc3c2)c1C (stereo not given)	none
COC(=O)[C@H](C(C)C)N(CCc1cn(Cc2ccc(C)cc2)nn1)S(=O)(=O)c1ccc(F)cc1Br	none (no result: HTR2A ag, MsrA inh, MsrA act)
Cc1ccc(OCC(=O)Nc2ccc(S(=O)(=O)NC3=NCCCCC3)cc2)cc1	none
O=C1c2ccccc2C(=O)c2[nH]cnc21	MsrA act 12 | MsrA activ conf 6.7
CC1=CN2CC(O)CN=C2C=C1 (stereo not given)	none
O=c1c2cc([N+](=O)[O-])ccc2sn1-c1ccccc1	MsrA act 9.8 | MsrA activ conf 7.5
FC(F)(F)c1cccc(Cn2ccc3ccc(-c4ccc5ccn(Cc6cccc(C(F)(F)F)c6)c5c4)cc32)c1	none (no result: HTR2A ag, MsrA inh, MsrA act)
COC(=O)c1ccn(CSc2c(F)c(F)cc(F)c2F)n1	none
Cn1c(=O)n(CC(=O)O)c(=O)c2c1nc1n2CCS1	MsrA act 8.5! | MsrA activ conf inactive
Cc1ccc(N2CCN(/N=C\c3cccnc3)CC2)cc1	none (no result: HTR2A ag, MsrA inh, MsrA act)
CCOC(=O)C(C)Oc1cccc2c(=O)n(CC(=O)Nc3ccc(OCC)cc3)ccc12 (stereo not given)	none
CC(C)(C)OC(=O)NCc1ccc(CNC(=O)c2[nH]cnc2C(=O)NC2CCN(C(=O)OC(C)(C)C)CC2)cc1	MsrA act 12 (no result: NPR1 activator, GC-B act, MsrA inh) | MsrA activ conf inactive
c1ccc(-c2ccc3c(n2)CCCN3Cc2ccccn2)cc1	none (no result: HTR2A ag, MsrA act)
Cc1ccc2c(c1)N(CCCC(=O)N(C)Cc1ccccc1Cl)C(=O)CO2	none (no result: HTR2A ag, MsrA inh, MsrA act)
CCOC(=O)C1(C)CCN1C(=O)COc1ccc(C(C)(C)C)cc1 (stereo not given)	MsrA act 8.2 | MsrA activ conf inactive
N#Cc1ccc2sn(-c3ccccc3)c(=O)c2c1	MsrA act 12 | MsrA activ conf 8.9
Nn1c(SCc2cccc3ccccc23)nnc1-c1cc(-c2ccc(F)cc2)n[nH]1	none (no result: HTR2A ag, MsrA inh, MsrA act)
CC(C)(C)c1ccc(-c2nnc3n2N=C(c2ccc(-c4ccccc4)cc2)CS3)cc1	none (no result: HTR2A ag, MsrA inh, MsrA act)
CCOC(=O)c1cccc(NC(=O)c2cnc3ccccc3n2)c1	MsrA act 13 | MsrA activ conf inactive
Cc1ccccc1-c1noc(CCC(=O)NCc2ccco2)n1	MsrA act 12 | MsrA activ conf inactive
CC(C)c1ccc(NC(=S)NCc2cccs2)cc1	MsrA act 8.1 | MsrA activ conf inactive

Screening data as filed in PubChem BioAssay.
